These results are taken from PubChem BioAssay (NCI).

About 79,000 compounds went through this panel and 15% of them were active in at least one assay; those are over-represented in the sample as a whole. Values without a mark were called inactive. Active and inactive are the calls of the source. Rule as the data show it: active = growth inhibition above about 70%; inactive = the rest.

Test [1] can be described thus: NCI Yeast Anticancer Drug Screen. Data for the rad50 strain (AID 155).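 Also: 0% = growth of vehicle-only cultures of the same strain.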 The conditions noted are these: S. cerevisiae rad50 strain growth inhibition, active compounds read high. Summed up:
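Growth of the mutant yeast was measured after compound exposure and referenced to vehicle-treated cultures.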

A short description of test [2]: NCI Yeast Anticancer Drug Screen. Data for the mec2-1 strain (AID 157). The conditions noted are these: S. cerevisiae mec2-1 strain, active compounds read high. Summed up: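 Each compound was tested on mec2-1 yeast, a strain altered in DNA damage repair or cell cycle control. Growth inhibition is reported relative to vehicle.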
The nature of test [3]: NCI Yeast Anticancer Drug Screen. Data for the sgs1 mgt1 strain (AID 161).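 Also: 0% = growth of cultures given vehicle only.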 Conditions: S. cerevisiae sgs1 mgt1 strain, active compounds read high. In short, it runs like this: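 Mutant yeast exposed to compound; growth scored against vehicle-only wells.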
Test [4] in a line: NCI Yeast Anticancer Drug Screen. Data for the cln2 rad14 strain (AID 165).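 Also: 0% = growth equal to vehicle treated cultures.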 The conditions noted are these: S. cerevisiae cln2 rad14 strain, active compounds read high. In short, it runs like this: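 Test compounds were added to cln2 rad14 yeast cultures; inhibition of growth was then determined by comparison with vehicle treatment.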
Test [5] in a line: NCI Yeast Anticancer Drug Screen. Data for the bub3 strain (AID 167). Conditions: S. cerevisiae bub3 mutant strain, active compounds read high. In short, it runs like this: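 Whole-cell yeast assay. The mutant strain was incubated with compounds, and growth inhibition was determined by comparison with vehicle-treated cells.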
Test [6] in a line: NCI Yeast Anticancer Drug Screen. Data for the mlh1 rad18 strain (AID 175). The conditions noted are these: S. cerevisiae mlh1 rad18 strain growth inhibition, active compounds read high. In short, it runs like this:
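Inhibition values reflect reduced growth of mutant yeast versus vehicle-treated controls following compound exposure; the mutations affect DNA damage repair.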

[7] abbreviates: at 5.0 µM (retest, dose inferred, filed as 0.5).
The mark [8] stands for this setting: at 50.0 µM (retest, dose inferred, filed as 5.0).

With `CCOC(=O)c1nnc2cc(-c3ccccc3)nn2c1-c1ccccc1`, the growth inhibition in test [1] (setting [7]) was 65%; in test [1] (setting [8]), 85% (active); in test [1] (at 50.0 µM) it was 51.1%; in test [2] (setting [7]) it was 35%; in test [2] (setting [8]) it was 66%; in test [2] (at 50.0 µM), 21.8%. The growth inhibition was 48% in test [3] (setting [7]); 80% (active) in test [3] (setting [8]); 75.2% (active) in test [3] (at 50.0 µM); 25% in test [4] (setting [7]); 38% in test [4] (setting [8]); 41.4% in test [4] (at 50.0 µM). Moreover, the growth inhibition in test [5] (setting [7]) is 45%; in test [5] (setting [8]), 70% (active); in test [5] (at 50.0 µM) it was 65.9%; in test [6] (setting [7]), 61%; in test [6] (setting [8]), 90% (active); in test [6] (at 50.0 µM) it was 38.6%.

`Cc1cc(C(=O)c2ccccc2)ccc1O`: the growth inhibition in test [1] (setting [7]) is 2%; in test [1] (setting [8]), 33%; in test [1] (at 50.0 µM) it was 48%; in test [2] (setting [7]), -6%; in test [2] (setting [8]), 36%; in test [2] (at 50.0 µM) it was 36.9%. Further, the growth inhibition in test [3] (setting [7]) is 3%; in test [3] (setting [8]) it was 47%; in test [3] (at 50.0 µM) it was 46.6%; in test [4] (setting [7]) it was -7%; in test [4] (setting [8]), -16%; in test [4] (at 50.0 µM), -8.4%. In addition, the growth inhibition in test [5] (setting [7]) was -3%; in test [5] (setting [8]) it was 3%; in test [5] (at 50.0 µM) it was 48.7%; in test [6] (setting [7]), -2%; in test [6] (setting [8]) it was 36%; in test [6] (at 50.0 µM), 70.1% (active).

Take `Cn1c(=S)c2[nH]c(=S)[nH]c2n(C)c1=O`: the growth inhibition in test [1] (setting [7]) is 85% (active); in test [1] (setting [8]) it was 91% (active); in test [1] (at 50.0 µM) it was 97.2% (active); in test [2] (setting [7]), 91% (active); in test [2] (setting [8]), 92% (active); in test [2] (at 50.0 µM), 96.7% (active). For the same compound, the growth inhibition is 94% (active) in test [3] (setting [7]); 96% (active) in test [3] (setting [8]); 96.7% (active) in test [3] (at 50.0 µM); 78% (active) in test [4] (setting [7]); 47% in test [4] (setting [8]); 80.3% (active) in test [4] (at 50.0 µM). The growth inhibition was 91% (active) in test [5] (setting [7]); 89% (active) in test [5] (setting [8]); 96.7% (active) in test [5] (at 50.0 µM); 92% (active) in test [6] (setting [7]); 93% (active) in test [6] (setting [8]); 97.2% (active) in test [6] (at 50.0 µM).

Turning to `Oc1ccc(O)c2c1CC=C(Cl)C2`, the growth inhibition was 10% in test [1] (setting [7]); 48% in test [1] (setting [8]); 52.4% in test [1] (at 50.0 µM); 12% in test [2] (setting [7]); 57% in test [2] (setting [8]); 52.9% in test [2] (at 50.0 µM). Moreover, the growth inhibition was 13% in test [3] (setting [7]); 55% in test [3] (setting [8]); 33% in test [3] (at 50.0 µM); -1% in test [4] (setting [7]); 86% (active) in test [4] (setting [8]); 24.9% in test [4] (at 50.0 µM). In addition, the growth inhibition in test [5] (setting [7]) is 26%; in test [5] (setting [8]), 83% (active); in test [5] (at 50.0 µM), 56.5%; in test [6] (setting [7]), 17%; in test [6] (setting [8]), 75% (active); in test [6] (at 50.0 µM) it was 59.8%.

Take `CC(=O)N[C@H]1CCC2[C@@H]3CCC4=CC(=O)NCC[C@]4(C)C3CC[C@@]21C` (stereo not given in full): the growth inhibition in test [1] (setting [7]) was 0%; in test [1] (setting [8]), 89% (active); in test [1] (at 50.0 µM) it was 56.5%; in test [2] (setting [7]), -2%; in test [2] (setting [8]), 92% (active); in test [2] (at 50.0 µM), 46.6%. Besides, the growth inhibition in test [3] (setting [7]) is -3%; in test [3] (setting [8]), 58%; in test [3] (at 50.0 µM), 56.4%; in test [4] (setting [7]), -4%; in test [4] (setting [8]), 78% (active); in test [4] (at 50.0 µM) it was 69.5%. The growth inhibition in test [5] (setting [7]) is 6%; in test [5] (setting [8]) it was 88% (active); in test [5] (at 50.0 µM), 96.2% (active); in test [6] (setting [7]), -2%; in test [6] (setting [8]) it was 85% (active); in test [6] (at 50.0 µM) it was 57.5%.

Consider `CCCC/C=C1/CCC(CN(C)C)C1=O` (stereo not given), for which the growth inhibition in test [1] (setting [7]) is 7%; in test [1] (setting [8]), 60%; in test [1] (at 50.0 µM), 51.9%; in test [2] (setting [7]) it was -2%; in test [2] (setting [8]) it was 48%; in test [2] (at 50.0 µM), 37.4%. Also, the growth inhibition in test [3] (setting [7]) was 16%; in test [3] (setting [8]), 56%; in test [3] (at 50.0 µM) it was 81% (active); in test [4] (setting [7]) it was 6%; in test [4] (setting [8]), 40%; in test [4] (at 50.0 µM), 46.2%. Besides, the growth inhibition in test [5] (setting [7]) is 14%; in test [5] (setting [8]), 84% (active); in test [5] (at 50.0 µM), 61.9%; in test [6] (setting [7]), 19%; in test [6] (setting [8]), 69%; in test [6] (at 50.0 µM), 54.2%.

Take `CC#CC(=O)Nc1ccccc1CC(c1c[nH]c2ccccc12)c1c[nH]c2ccccc12`: the growth inhibition in test [1] (setting [7]) was 50%; in test [1] (setting [8]), 50%; in test [1] (at 50.0 µM) it was 75.4% (active); in test [2] (setting [7]), 31%; in test [2] (setting [8]), 31%; in test [2] (at 50.0 µM) it was 55.1%. In addition, the growth inhibition in test [3] (setting [7]) is 40%; in test [3] (setting [8]), 40%; in test [3] (at 50.0 µM), 67.5%; in test [4] (setting [7]), 19%; in test [4] (setting [8]), 19%; in test [4] (at 50.0 µM), 67.7%. Further, the growth inhibition is 32% in test [5] (setting [7]); 32% in test [5] (setting [8]); 60.8% in test [5] (at 50.0 µM); 35% in test [6] (setting [7]); 35% in test [6] (setting [8]); 53.8% in test [6] (at 50.0 µM).

For `O=C(CCl)Oc1ccc(Sc2ccc(OC(=O)CCl)cc2)cc1`, the growth inhibition is 6% in test [1] (setting [7]); 97% (active) in test [1] (setting [8]); 98.7% (active) in test [1] (at 50.0 µM); 12% in test [2] (setting [7]); 98% (active) in test [2] (setting [8]); 98.3% (active) in test [2] (at 50.0 µM). Besides, the growth inhibition was 10% in test [3] (setting [7]); 97% (active) in test [3] (setting [8]); 98.8% (active) in test [3] (at 50.0 µM); 13% in test [4] (setting [7]); 94% (active) in test [4] (setting [8]); 96.3% (active) in test [4] (at 50.0 µM). Moreover, the growth inhibition is 1% in test [5] (setting [7]); 99% (active) in test [5] (setting [8]); 99.4% (active) in test [5] (at 50.0 µM); 7% in test [6] (setting [7]); 99% (active) in test [6] (setting [8]); 97.9% (active) in test [6] (at 50.0 µM).

Consider `c1ccc(COc2cccc3[nH]ccc23)cc1`, for which the growth inhibition in test [1] (setting [7]) is -3%; in test [1] (setting [8]), 29%; in test [1] (at 50.0 µM), 74.4% (active); in test [2] (setting [7]) it was -3%; in test [2] (setting [8]) it was 10%; in test [2] (at 50.0 µM) it was 90.2% (active). The growth inhibition in test [3] (setting [7]) is -6%; in test [3] (setting [8]), 5%; in test [3] (at 50.0 µM) it was 86.6% (active); in test [4] (setting [7]), -7%; in test [4] (setting [8]), 6%; in test [4] (at 50.0 µM), 88.8% (active). Besides, the growth inhibition in test [5] (setting [7]) is 3%; in test [5] (setting [8]) it was 35%; in test [5] (at 50.0 µM), 83.8% (active); in test [6] (setting [7]), -5%; in test [6] (setting [8]), 25%; in test [6] (at 50.0 µM) it was 95.5% (active).

For `C[C@]12CC[C@@H]3c4cc(OCC(F)(F)F)c(O)cc4CC[C@H]3[C@@H]1CC[C@@H]2O`, the growth inhibition is -3% in test [1] (setting [7]); 97% (active) in test [1] (setting [8]); 98.6% (active) in test [1] (at 50.0 µM); -5% in test [2] (setting [7]); 99% (active) in test [2] (setting [8]); 98.5% (active) in test [2] (at 50.0 µM). The growth inhibition was 10% in test [3] (setting [7]); 99% (active) in test [3] (setting [8]); 98.8% (active) in test [3] (at 50.0 µM); -13% in test [4] (setting [7]); 97% (active) in test [4] (setting [8]); 98.2% (active) in test [4] (at 50.0 µM). Also, the growth inhibition in test [5] (setting [7]) is 5%; in test [5] (setting [8]), 99% (active); in test [5] (at 50.0 µM), 98.8% (active); in test [6] (setting [7]) it was -6%; in test [6] (setting [8]) it was 98% (active); in test [6] (at 50.0 µM), 98.6% (active).
